# Test results reported in article PMC7862700, “An all-to-all approach to the identification of sequence-specific readers for epigenetic DNA modifications on cytosine”.
# Columns and labels:
# Experiment in all cases: DAPPL (digital affinity profiling via proximity ligation, sequencing); 10 mM Tris-HCl pH 7.5, 50 mM NaCl, 1 mM DTT, 4% glycerol, room temperature, 30 min; GST-TFs on glutathione beads, 16-mer random dsDNA library, 0.1% formaldehyde crosslink after washing; high values mean tight binding
# FEV = molecular target: T1, FEV (Homo sapiens, UniProt Q99581 1-238); details: protein: recombinant; tags: N-terminal GST; dsDNA, one strand shown
# T1 sequence: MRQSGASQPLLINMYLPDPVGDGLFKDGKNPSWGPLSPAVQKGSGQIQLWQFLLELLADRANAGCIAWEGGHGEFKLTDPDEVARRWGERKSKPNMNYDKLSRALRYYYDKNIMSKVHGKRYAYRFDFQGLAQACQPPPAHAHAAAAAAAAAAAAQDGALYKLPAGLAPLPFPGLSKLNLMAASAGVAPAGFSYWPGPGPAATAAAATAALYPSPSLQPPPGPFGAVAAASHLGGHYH
# Procedure, shortened: (§1)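 Sequencing on an Illumina NextSeq500 followed washing, crosslinking with 0.1% formaldehyde, proximity ligation (BsaI/T4 ligase, 1 h, 37 °C) and PCR amplification of pools that had been incubated for 30 min at room temperature with 200 nmole of a random double-stranded 16-mer DNA library in Tris/NaCl/DTT/glycerol buffer. Each pool held DNA-barcoded human transcription factors, expressed in yeast as GST fusions and captured on glutathione beads, plus a tag-only sample. Binding signal is a hexamer's read frequency for a factor divided by its frequency in the tag-only sample.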
# ETV5 = ETV5 (Homo sapiens, UniProt P41161 1-510); details: protein: recombinant; tags: N-terminal GST; dsDNA, one strand shown
# Procedure, shortened: as §1
# HSF1 = HSF1 (Homo sapiens, UniProt Q00613 1-529); details: protein: recombinant; tags: N-terminal GST; chain copies: 3; dsDNA, one strand shown
# Procedure, shortened: as §1
# SPIC = molecular target: T2, SPIC (Homo sapiens, UniProt Q8N5J4 1-248); details: protein: recombinant; tags: N-terminal GST; dsDNA, one strand shown
# T2 sequence: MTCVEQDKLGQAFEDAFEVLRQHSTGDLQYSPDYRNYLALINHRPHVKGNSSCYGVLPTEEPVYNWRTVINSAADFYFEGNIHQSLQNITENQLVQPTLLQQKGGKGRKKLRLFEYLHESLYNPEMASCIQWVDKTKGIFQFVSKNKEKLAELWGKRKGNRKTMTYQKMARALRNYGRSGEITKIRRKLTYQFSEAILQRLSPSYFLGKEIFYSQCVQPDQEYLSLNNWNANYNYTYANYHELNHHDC
# Procedure, shortened: as §1
# ELF4 = ELF4 (Homo sapiens, UniProt Q99607 1-663); details: protein: recombinant; tags: N-terminal GST; dsDNA, one strand shown
# Procedure, shortened: as §1
# ELK4 = molecular target: T3, ELK4 (Homo sapiens, UniProt P28324-2 1-405); details: protein: recombinant; tags: N-terminal GST; dsDNA, one strand shown
# T3 sequence: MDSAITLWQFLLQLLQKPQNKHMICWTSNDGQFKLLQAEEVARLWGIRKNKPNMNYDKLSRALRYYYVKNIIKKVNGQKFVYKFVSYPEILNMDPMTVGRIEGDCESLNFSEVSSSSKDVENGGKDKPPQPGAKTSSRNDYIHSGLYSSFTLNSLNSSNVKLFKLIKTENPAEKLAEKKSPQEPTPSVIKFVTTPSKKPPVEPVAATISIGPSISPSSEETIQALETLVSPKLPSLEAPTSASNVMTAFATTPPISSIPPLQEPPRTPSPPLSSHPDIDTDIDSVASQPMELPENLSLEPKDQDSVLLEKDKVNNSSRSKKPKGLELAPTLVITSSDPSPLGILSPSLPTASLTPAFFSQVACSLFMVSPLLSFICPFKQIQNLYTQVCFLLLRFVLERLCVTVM
# Procedure, shortened: as §1
# ETV2 = molecular target: T4, ETV2 (Homo sapiens, UniProt O00321 1-342); details: protein: recombinant; tags: N-terminal GST; dsDNA, one strand shown
# T4 sequence: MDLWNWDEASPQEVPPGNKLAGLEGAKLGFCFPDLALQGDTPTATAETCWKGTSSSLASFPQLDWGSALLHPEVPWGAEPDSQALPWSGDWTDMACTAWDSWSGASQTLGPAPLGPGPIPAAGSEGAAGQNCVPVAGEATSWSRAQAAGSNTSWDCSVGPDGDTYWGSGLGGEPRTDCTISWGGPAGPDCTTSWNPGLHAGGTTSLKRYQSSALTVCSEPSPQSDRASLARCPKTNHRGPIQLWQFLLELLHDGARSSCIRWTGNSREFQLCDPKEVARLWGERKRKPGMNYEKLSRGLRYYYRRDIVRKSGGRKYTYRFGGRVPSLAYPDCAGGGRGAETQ
# Procedure, shortened: as §1
# ELF3 = molecular target: T5, ELF3 (Homo sapiens, UniProt P78545 1-371); details: protein: recombinant; tags: N-terminal GST; dsDNA, one strand shown
# T5 sequence: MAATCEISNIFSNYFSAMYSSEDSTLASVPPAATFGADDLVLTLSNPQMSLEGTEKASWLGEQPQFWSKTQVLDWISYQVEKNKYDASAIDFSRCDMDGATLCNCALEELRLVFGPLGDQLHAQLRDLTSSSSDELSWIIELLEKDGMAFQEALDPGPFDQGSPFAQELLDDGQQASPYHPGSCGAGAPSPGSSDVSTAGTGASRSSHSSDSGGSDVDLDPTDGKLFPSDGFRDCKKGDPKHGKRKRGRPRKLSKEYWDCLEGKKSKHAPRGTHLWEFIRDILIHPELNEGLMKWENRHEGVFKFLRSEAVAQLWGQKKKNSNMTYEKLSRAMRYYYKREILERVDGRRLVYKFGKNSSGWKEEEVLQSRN
# Procedure, shortened: as §1
# ETV1 = ETV1 (Homo sapiens, UniProt P50549 1-477); details: protein: recombinant; tags: N-terminal GST; dsDNA, one strand shown
# Procedure, shortened: as §1
# ERF = molecular target: T6, ERF (Homo sapiens, UniProt P50548 1-548); details: protein: recombinant; tags: N-terminal GST; dsDNA, one strand shown
# T6 sequence: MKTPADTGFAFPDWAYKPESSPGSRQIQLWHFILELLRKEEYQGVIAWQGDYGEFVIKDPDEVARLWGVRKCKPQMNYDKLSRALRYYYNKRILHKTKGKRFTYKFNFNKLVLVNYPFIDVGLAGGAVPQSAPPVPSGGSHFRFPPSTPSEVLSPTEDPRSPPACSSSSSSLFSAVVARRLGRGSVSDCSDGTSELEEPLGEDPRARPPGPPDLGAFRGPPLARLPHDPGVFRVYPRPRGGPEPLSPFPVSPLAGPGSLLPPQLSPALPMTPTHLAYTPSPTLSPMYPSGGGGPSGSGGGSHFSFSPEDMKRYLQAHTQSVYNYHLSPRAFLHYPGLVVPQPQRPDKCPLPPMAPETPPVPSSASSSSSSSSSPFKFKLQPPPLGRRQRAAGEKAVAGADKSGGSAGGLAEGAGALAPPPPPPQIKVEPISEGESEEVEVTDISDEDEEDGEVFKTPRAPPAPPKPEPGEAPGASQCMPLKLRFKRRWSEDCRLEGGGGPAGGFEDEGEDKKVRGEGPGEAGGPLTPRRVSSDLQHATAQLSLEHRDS
# Procedure, shortened: as §1
# ETV3L = molecular target: T7, ETV3L (Homo sapiens, UniProt Q6ZN32 1-361); details: protein: recombinant; tags: N-terminal GST; dsDNA, one strand shown
# T7 sequence: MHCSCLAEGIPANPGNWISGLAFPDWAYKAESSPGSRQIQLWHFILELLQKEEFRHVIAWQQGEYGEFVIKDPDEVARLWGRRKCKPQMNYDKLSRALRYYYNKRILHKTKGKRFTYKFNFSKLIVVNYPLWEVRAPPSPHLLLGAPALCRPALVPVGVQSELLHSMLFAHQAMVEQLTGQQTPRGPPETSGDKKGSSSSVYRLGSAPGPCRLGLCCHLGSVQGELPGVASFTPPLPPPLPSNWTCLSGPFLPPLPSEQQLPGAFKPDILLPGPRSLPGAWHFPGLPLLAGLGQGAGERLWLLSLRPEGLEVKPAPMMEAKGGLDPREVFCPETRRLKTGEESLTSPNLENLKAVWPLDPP
# Procedure, shortened: as §1
# ETS2 = molecular target: T8, ETS2 (Homo sapiens, UniProt P15036 1-469); details: protein: recombinant; tags: N-terminal GST; dsDNA, one strand shown
# T8 sequence: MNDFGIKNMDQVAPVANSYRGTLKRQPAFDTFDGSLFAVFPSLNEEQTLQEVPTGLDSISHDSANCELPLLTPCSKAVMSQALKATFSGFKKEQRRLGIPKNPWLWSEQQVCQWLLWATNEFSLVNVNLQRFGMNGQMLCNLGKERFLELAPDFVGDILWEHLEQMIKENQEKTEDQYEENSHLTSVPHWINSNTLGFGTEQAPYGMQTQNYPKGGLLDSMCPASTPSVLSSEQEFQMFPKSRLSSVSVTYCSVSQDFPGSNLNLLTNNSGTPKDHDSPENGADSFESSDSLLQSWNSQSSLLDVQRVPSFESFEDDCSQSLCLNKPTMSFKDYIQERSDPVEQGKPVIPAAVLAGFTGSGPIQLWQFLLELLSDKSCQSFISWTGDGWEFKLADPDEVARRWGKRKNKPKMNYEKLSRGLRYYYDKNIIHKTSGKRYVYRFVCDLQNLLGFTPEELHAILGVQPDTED
# Procedure, shortened: as §1
# SPDEF = molecular target: T9, SPDEF (Homo sapiens, UniProt O95238 1-335); details: protein: recombinant; tags: N-terminal GST; dsDNA, one strand shown
# T9 sequence: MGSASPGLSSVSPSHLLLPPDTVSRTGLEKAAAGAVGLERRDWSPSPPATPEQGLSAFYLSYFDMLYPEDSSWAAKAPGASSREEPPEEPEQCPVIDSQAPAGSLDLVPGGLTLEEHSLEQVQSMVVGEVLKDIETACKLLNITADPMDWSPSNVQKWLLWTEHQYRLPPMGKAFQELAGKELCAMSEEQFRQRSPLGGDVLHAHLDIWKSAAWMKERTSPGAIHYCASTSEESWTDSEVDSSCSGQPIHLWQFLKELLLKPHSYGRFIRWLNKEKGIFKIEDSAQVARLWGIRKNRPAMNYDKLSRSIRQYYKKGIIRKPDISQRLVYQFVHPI
# Procedure, shortened: as §1
# ETV7 = molecular target: T10, ETV7 (Homo sapiens, UniProt Q9Y603 1-341); details: protein: recombinant; tags: N-terminal GST; dsDNA, one strand shown
# T10 sequence: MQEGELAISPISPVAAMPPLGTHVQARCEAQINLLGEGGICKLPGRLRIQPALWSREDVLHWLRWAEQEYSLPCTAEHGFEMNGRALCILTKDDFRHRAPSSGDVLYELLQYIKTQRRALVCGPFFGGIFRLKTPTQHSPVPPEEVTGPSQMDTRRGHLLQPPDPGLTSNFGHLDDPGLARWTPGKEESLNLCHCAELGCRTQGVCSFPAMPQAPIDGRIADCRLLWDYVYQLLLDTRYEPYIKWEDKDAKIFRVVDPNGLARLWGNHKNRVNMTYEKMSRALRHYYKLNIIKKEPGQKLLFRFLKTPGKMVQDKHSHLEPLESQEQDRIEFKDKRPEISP
# Procedure, shortened: as §1
# ELF5 = molecular target: T11, ELF5 (Homo sapiens, UniProt Q9UKW6-2 1-255); details: protein: recombinant; tags: N-terminal GST; dsDNA, one strand shown
# T11 sequence: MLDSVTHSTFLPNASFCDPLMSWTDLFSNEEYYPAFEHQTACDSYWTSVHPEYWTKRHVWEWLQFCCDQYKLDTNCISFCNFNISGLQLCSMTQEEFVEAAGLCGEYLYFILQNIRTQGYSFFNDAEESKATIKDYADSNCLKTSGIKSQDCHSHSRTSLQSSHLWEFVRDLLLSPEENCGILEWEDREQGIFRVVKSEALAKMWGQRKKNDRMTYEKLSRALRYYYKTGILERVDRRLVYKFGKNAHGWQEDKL
# Procedure, shortened: as §1
# ETV3 = molecular target: T12, ETV3 (Homo sapiens, UniProt P41162-2 1-143); details: protein: recombinant; tags: N-terminal GST; dsDNA, one strand shown
# T12 sequence: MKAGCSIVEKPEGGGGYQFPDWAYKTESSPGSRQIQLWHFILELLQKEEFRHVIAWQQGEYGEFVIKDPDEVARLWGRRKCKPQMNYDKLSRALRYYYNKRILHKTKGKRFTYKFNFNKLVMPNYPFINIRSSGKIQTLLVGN
# Procedure, shortened: as §1
# ETV6 = ETV6 (Homo sapiens, UniProt P41212 1-452); details: protein: recombinant; tags: N-terminal GST; dsDNA, one strand shown
# Procedure, shortened: as §1
# ETV5, sequence (P41161 whole entry): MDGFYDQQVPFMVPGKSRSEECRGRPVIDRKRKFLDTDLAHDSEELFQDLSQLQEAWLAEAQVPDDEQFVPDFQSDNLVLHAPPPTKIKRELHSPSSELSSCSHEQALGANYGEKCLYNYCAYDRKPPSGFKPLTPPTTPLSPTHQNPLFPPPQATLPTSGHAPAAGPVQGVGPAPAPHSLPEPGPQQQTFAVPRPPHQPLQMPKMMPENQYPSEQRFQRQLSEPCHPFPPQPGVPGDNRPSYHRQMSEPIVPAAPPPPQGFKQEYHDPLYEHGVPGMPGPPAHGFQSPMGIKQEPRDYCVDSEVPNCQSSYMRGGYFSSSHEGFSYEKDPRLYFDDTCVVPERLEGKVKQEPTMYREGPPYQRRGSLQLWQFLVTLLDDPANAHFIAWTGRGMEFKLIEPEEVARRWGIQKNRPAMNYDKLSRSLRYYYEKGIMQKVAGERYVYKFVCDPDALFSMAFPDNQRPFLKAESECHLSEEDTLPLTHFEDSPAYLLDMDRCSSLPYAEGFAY
# ETV1, sequence (P50549 whole entry): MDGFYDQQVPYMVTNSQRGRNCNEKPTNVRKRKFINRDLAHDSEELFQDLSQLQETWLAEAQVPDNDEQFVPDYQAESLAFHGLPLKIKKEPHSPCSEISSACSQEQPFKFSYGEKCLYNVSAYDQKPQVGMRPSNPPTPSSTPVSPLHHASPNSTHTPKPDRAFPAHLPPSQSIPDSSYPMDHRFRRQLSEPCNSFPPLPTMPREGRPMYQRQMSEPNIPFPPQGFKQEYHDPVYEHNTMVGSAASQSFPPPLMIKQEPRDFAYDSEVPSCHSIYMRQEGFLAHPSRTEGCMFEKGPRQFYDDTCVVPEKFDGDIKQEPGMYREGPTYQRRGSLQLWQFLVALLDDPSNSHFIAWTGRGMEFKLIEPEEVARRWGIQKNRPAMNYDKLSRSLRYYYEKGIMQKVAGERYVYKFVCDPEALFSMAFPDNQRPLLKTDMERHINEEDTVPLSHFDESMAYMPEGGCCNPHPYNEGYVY
# ELF4, sequence (Q99607 whole entry): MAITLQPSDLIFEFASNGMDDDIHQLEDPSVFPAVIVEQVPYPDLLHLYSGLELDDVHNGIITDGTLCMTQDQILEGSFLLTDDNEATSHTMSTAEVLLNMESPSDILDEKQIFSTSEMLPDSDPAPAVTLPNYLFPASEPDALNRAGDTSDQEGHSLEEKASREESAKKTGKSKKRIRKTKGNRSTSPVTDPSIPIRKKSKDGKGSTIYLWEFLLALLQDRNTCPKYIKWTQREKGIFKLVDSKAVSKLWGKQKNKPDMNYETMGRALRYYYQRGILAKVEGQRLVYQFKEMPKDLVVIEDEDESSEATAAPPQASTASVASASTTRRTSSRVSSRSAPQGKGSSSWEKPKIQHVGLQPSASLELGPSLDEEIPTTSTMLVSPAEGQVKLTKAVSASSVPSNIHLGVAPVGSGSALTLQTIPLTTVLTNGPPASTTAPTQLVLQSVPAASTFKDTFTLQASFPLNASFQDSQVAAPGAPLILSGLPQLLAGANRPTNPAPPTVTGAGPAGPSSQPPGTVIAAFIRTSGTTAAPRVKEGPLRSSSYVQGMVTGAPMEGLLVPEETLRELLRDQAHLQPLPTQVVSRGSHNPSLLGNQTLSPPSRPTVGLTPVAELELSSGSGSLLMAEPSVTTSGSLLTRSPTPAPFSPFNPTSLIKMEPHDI
# HSF1, sequence (Q00613 whole entry): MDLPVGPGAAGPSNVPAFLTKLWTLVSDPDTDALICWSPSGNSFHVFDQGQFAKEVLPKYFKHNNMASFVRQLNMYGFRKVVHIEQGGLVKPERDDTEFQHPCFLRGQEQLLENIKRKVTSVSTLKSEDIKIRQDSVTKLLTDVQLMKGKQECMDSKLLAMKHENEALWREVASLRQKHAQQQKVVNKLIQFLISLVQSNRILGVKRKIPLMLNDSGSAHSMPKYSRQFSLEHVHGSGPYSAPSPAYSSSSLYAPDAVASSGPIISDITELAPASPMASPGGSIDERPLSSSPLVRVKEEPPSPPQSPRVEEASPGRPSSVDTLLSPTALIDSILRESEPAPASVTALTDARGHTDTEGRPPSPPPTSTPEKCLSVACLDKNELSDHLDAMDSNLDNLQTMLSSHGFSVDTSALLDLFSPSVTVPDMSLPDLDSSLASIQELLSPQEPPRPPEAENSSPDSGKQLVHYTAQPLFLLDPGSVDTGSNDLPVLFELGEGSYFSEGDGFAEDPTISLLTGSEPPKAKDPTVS
# ETV6, sequence (P41212 whole entry): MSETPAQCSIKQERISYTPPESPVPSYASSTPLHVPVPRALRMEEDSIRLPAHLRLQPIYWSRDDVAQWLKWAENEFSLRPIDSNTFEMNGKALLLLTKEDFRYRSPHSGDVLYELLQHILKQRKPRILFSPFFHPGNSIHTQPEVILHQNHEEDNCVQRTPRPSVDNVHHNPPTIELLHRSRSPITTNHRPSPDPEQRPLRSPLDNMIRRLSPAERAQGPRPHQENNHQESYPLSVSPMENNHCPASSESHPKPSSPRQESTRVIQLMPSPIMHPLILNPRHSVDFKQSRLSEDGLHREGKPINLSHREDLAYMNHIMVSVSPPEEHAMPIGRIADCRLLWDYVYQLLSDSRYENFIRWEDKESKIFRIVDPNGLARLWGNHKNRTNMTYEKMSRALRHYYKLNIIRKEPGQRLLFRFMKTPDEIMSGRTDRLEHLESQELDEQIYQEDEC
sequence,measurement,setting,value
CCTGCA,binding signal,FEV,"1.26 fold enrichment (6-mer frequency, TF over GST control)"
same,binding signal,ETV5,"1.39 fold enrichment (6-mer frequency, TF over GST control)"
same,binding signal,HSF1,"1.11 fold enrichment (6-mer frequency, TF over GST control)"
same,binding signal,SPIC,"1.15 fold enrichment (6-mer frequency, TF over GST control)"
same,binding signal,ELF4,"1.3 fold enrichment (6-mer frequency, TF over GST control)"
same,binding signal,ELK4,"1.27 fold enrichment (6-mer frequency, TF over GST control)"
same,binding signal,ETV2,"1.22 fold enrichment (6-mer frequency, TF over GST control)"
same,binding signal,ELF3,"1.68 fold enrichment (6-mer frequency, TF over GST control)"
same,binding signal,ETV1,"1.28 fold enrichment (6-mer frequency, TF over GST control)"
same,binding signal,ERF,"1.08 fold enrichment (6-mer frequency, TF over GST control)"
same,binding signal,ETV3L,"1.32 fold enrichment (6-mer frequency, TF over GST control)"
same,binding signal,ETS2,"1.26 fold enrichment (6-mer frequency, TF over GST control)"
same,binding signal,SPDEF,"1.37 fold enrichment (6-mer frequency, TF over GST control)"
same,binding signal,ETV7,"1.24 fold enrichment (6-mer frequency, TF over GST control)"
same,binding signal,ELF5,"1.3 fold enrichment (6-mer frequency, TF over GST control)"
same,binding signal,ETV3,"1.22 fold enrichment (6-mer frequency, TF over GST control)"
same,binding signal,ETV6,"1.28 fold enrichment (6-mer frequency, TF over GST control)"
